In PubChem BioAssay (NCATS):
Records with an inconclusive call do not appear. Calls of active or inactive are those of the source. Unless noted, the call rests on the fitted dose curve; in most records, active means well fitted curve in the direction sought with a large enough effect; inconclusive means small, poorly fitted or top-dose-only effect, or another doubt; inactive means no such curve, though single readings can be large; an effect the other way counts as inactive or inconclusive.

What was measured:
[1] = biological target: Peptidyl-prolyl cis-trans isomerase NIMA-interacting 1 (Homo sapiens) (UniProt Q13526); assay: qHTS Validation Assay to Find Inhibitors of Pin1 (AID 504536; active means well fitted inhibition curve with a large enough effect in the polarisation, with a control signal flat, not every such curve was filed as active; the % refers to the polarisation; further: potency means the concentration at half of the fitted maximal effect)
Method in brief: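 Fluorescence polarization competition: compounds (titration) displace HiFluor-488-labeled Pin1-1b peptide from Pin1 (0.3 uM final) in pH 7.5 HEPES buffer with DTT, 10 min at room temperature; %Activity normalized to no-enzyme wells, curves fitted.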

[2] = biological target: Phosphoglycerate kinase, glycosomal (Trypanosoma brucei brucei) (UniProt P07378); assay: qHTS Validation Assay to Find Inhibitors of Phosphoglycerate Kinase (AID 504547); further: potency means the concentration at half of the fitted maximal effect
Method in brief: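 PGK activity was coupled to GAPDH (100nM final), which generates the unstable substrate 1,3-bisphosphoglycerate in-well. Reactions ran 60 minutes at room temperature in 100mM TEA pH 7.6, 5mM MgCl2, 0.01% Tween-20, then Kinase-Glo Plus luminescence was read.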

[3] = biological target: phosphoglycerate mutase (Leishmania major) (UniProt Q4Q090); assay: qHTS Validation Assay to Find Inhibitors of Phosphoglycerate Mutase (AID 504548); details: Potency: inhibition qHTS;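 further: end-point luminescence from Kinase-GloPlus after the PGAM reaction; series mostly up to about 58 µM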
Method in brief: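 L. major PGAM (1.25nM final) was added to substrate buffer and pinned compound, incubated 45 minutes at room temperature, then Kinase-GloPlus added; luminescence read after 10 minutes. Buffer: 100 mM TEA pH 7.6, 5 mM MgCl2, 0.01% Tween-20.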

[4] = biological target: Ubiquitin carboxyl-terminal hydrolase 1 (Homo sapiens) (UniProt O94782); assay: Inhibitors of USP1/UAF1: Pilot qHTS (AID 504865);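 further: rhodamine fluorescence freed from ubiquitin-rhodamine substrate followed over time; top concentration of the series differs between compounds; nearly all actives have a fitted effect of over 35% in size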
Method in brief: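 Kinetic fluorescence assay: 1nM USP1/UAF1, 15 min compound preincubation, then 150nM Ub-Rho; 480/540 nm.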

[5] = qHTS for Inhibitors of ATXN expression: Validation of Cytotoxic Assay (AID 588349)
Method in brief: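 Read-out: ATP-based luminescence (CellTiter Glo) reflecting viability of HEK293 cells after 72 hr incubation at 37 degrees C with a concentration series of each compound.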

[6] = qHTS for Inhibitors of ATXN expression: Validation (AID 588378); further: series mostly up to about 57 µM; nearly all actives have a fitted effect of over 75% in size
Method in brief: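 Validation of ATXN2 expression inhibitors uses a cell-based luciferase fusion reporter in HEK293 cells, with 24 h compound exposure and paired viability (fluorescence) and reporter (luminescence) end-point reads.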

Measured: Potency

Chain of Peptidyl-prolyl cis-trans isomerase NIMA-interacting 1 (Homo sapiens) (Q13526 whole entry, looked up): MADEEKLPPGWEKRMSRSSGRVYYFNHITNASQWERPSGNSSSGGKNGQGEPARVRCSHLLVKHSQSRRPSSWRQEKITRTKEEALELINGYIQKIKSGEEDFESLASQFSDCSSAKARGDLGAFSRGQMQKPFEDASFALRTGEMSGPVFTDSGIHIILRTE
Chain of Phosphoglycerate kinase, glycosomal (Trypanosoma brucei brucei) (P07378 whole entry, looked up): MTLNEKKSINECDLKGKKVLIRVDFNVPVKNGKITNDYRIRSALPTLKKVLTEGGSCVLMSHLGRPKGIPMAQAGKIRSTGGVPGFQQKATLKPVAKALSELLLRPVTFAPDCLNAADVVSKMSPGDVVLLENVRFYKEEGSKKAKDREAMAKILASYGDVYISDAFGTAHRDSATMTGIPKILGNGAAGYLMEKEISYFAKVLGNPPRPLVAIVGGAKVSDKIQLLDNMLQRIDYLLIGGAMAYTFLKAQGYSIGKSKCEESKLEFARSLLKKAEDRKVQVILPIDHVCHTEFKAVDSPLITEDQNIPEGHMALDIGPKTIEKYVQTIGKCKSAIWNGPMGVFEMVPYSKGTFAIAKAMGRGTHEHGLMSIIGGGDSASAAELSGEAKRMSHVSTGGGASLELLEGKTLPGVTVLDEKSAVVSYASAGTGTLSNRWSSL
Chain of Ubiquitin carboxyl-terminal hydrolase 1 (Homo sapiens) (O94782 whole entry, looked up): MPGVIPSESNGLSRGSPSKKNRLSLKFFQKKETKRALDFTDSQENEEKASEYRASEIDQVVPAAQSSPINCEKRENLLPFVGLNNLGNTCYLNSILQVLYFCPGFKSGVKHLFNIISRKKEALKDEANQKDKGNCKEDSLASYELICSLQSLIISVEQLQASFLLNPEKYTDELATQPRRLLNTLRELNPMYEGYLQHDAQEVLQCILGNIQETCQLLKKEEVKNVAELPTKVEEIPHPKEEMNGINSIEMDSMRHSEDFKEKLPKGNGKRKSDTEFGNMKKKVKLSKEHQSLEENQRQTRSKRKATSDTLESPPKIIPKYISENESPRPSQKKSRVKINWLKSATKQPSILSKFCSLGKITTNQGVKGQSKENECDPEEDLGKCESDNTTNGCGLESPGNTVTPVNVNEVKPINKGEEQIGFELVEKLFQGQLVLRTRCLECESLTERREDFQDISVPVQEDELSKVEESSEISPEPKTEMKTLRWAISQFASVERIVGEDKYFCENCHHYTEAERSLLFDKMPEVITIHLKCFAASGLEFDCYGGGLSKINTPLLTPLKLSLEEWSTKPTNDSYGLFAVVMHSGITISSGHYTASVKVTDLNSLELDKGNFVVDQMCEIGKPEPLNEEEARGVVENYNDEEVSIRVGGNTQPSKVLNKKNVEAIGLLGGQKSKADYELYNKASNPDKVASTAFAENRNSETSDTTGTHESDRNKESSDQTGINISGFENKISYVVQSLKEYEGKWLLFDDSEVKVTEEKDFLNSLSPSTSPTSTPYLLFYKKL
Chain of phosphoglycerate mutase (Leishmania major) (Q4Q090 1-553): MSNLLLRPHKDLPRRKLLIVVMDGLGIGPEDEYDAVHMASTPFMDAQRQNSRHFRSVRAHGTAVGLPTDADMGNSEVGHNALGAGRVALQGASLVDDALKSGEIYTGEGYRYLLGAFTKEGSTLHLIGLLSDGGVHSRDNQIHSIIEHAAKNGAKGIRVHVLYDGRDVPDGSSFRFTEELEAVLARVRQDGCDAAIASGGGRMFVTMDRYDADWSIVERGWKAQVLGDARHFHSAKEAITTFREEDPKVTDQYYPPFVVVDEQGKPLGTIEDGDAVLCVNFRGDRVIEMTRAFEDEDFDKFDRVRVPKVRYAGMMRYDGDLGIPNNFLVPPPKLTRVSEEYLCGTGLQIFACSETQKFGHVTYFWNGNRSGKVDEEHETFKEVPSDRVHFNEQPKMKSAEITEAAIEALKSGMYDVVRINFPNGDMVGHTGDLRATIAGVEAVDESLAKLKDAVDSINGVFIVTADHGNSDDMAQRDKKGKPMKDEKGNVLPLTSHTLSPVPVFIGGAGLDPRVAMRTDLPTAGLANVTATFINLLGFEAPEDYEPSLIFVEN

NC(=S)NCCC[C@H](N)C(=O)O
inactive: all assays above

OC[C@H]1O[C@@H](n2cnc3c(NC4CCCC4)ncnc32)[C@H](O)[C@@H]1O
inactive: all assays above

NC(=S)c1ccc[n+]([C@@H]2O[C@@H](COP(=O)([O-])OP(=O)(O)OC[C@H]3O[C@@H](n4cnc5c(N)ncnc54)[C@H](OP(=O)(O)O)[C@@H]3O)C(O)C2O)c1 (stereo partly drawn)
active: [1] 19 µM
inactive: all other assays above

OCC1O[C@H]([S-])[C@H](O)[C@@H](O)[C@@H]1O.[Au+] (stereo partly drawn)
inactive: [3] | [4]
active: [1] 4.26 µM | [2] 8.49 µM

C=CC(C)=C[C@@]1(C)SC(=O)C(C)=C1O
inactive: all assays above

CCCCC#Cc1nc(NC)c2ncn([C@@H]3O[C@H](CO)[C@@H](O)[C@H]3O)c2n1
inactive: all assays above

CN1CCc2cccc3c2C1Cc1ccc(O)c(O)c1-3 (stereo not drawn)
inactive: [1] | [2] | [3] | [4]
